Hits are enriched below; roughly 9.9% of the tested compounds scored in any of these assays.
IL1B secr inh – blocks inflammasome-driven IL-1 beta release; activity change, % at 57.5 µM; THP-1 LPS/ATP IL-1B secretion, AlphaLISA, 16 h; hits give low values; hit rate 4.7% among 360,000; AID 743279; in the data active means activity change below about -50%; inconclusive means mostly about -30% to -49%
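THP-1 cells pretreated 1 hr with compounds (up to 57.5 uM final), then stimulated with LPS (250 ng/mL final) plus ATP (1.25 mM final); secreted IL-1B measured by AlphaLISA after 16 hr, decreased signal indicating inhibition.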
KB-3-1 cytotox – KB-3-1 parental cell cytotoxicity | Potency, µM (highest dose often 46.1 µM), most hits filed as cytotoxic | KB-3-1 viability, CellTiter-Glo ATP luminescence, 72 h | hit rate 1.4% among 400,000; further: nearly all actives have a fitted effect of over 60% in size
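Multi-concentration cytotoxicity screen in KB-3-1 cells grown in DMEM lacking phenol red with 10% FBS. After 72 h at 37 °C with compound, ATP-dependent luminescence was recorded.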
KB-V1 cytotox – kills drug-selected multidrug resistant KB-V1 cells | KB-V1 MDR cells viability, CellTiter-Glo, 72 h | Potency, µM (series often up to 46.1 µM), hits mostly cytotoxic | hit rate 3.4% among 400,000 | AID 1347076; further: nearly all actives have a fitted effect of over 60% in size
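KB-V1 MDR subline cells in DMEM (phenol-red free, 10% FBS) exposed to compounds in qHTS concentration series for 72 h at 37 degrees C. Viability read by CellTiter-Glo luminescence; concentration-effect curves fitted after normalization and correction.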
SW480 rereplic – DNA re-replication induction in SW480 cells; SW480 DNA re-replication, Hoechst DNA content imaging, 48 h; Potency, µM (top dose mostly 46.1 µM), actives largely listed as activators; hit rate 1.8% among 340,000; AID 624297; further: nearly all actives have a fitted effect of over 55% in size
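First, 250 cells per well were seeded. Next, compound or vehicle (23 nL) was pinned in, plates sat 48 hr at 37 C. Finally Hoechst was added for 40 min before fluorescence scanning.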
MCF10A rereplic – DNA re-replication induction in MCF 10a cells. MCF 10A DNA re-replication, Hoechst nuclear intensity, 48 h. Potency, µM (highest dose often 46.1 µM), actives largely listed as activators. hit rate 2.9% among 350,000; further: nearly all actives have a fitted effect of over 50% in size
A number is an active result; . = inactive; ? = inconclusive; / = not tested or not shown; ! = a repeat was not active; [ ] = another dose, or the depositor's remark. Unless noted, the call rests on the fitted dose curve; in most records, active means well fitted curve in the direction sought with a large enough effect; inconclusive means small, poorly fitted or top-dose-only effect, or another doubt; inactive means no such curve, though single readings can be large; an effect the other way counts as inactive or inconclusive.

SMILES | IL1B secr inh | KB-3-1 cytotox | KB-V1 cytotox | SW480 rereplic | MCF10A rereplic
N#Cc1nc(N2CCCCC2)nc(N2CCOCC2)n1 | -55.3 | . | . | . | .
O=C(CN1C(=O)NC2(CCc3ccccc32)C1=O)Nc1ccc(Cl)cc1F (stereo unspecified) | . | . | . | / | /
CN(C)CCOc1ccc(-c2c(-c3ccsc3)sc3ccccc23)cc1 | -60.2 | ? | . | . | ?
O=C(Nc1ccccn1)c1cccc(S(=O)(=O)N2CCc3ccccc3C2)c1 | -56 | . | . | . | ?
Cc1cccn2c(=O)c3cc(C#N)c(=N)n(Cc4cccnc4)c3nc12 | . | . | ? | . | .
Cc1ccc2c(c1)c(C)c(C)n2CC(O)CN1CCCCC1C (stereo unspecified) | / | . | ? | ? | .
COc1cccc(Nc2nc3cc(C)ccc3nc2NS(=O)(=O)c2ccc(Cl)cc2)c1 | / | ? | 14.6µM | / | /
COc1ccc([C@@H]2C[C@@H](c3ccccc3)Oc3cc(OC)c(OC)c(OC)c32)cc1 | . | . | ? | . | 1.16µM
COc1ccc(C[C@H]2CN3C(=NC[C@@H]3Cc3ccc(O)cc3)N2CCNC(=O)c2ccc(C)c(Br)c2)cc1 | . | 16µM | . | . | .
O=C(NCCc1ccccc1)c1nc2c(nnn2Cc2ccccc2Cl)c(=O)[nH]1 | . | . | 15µM | . | .
O=C(N/N=C/c1ccc(N2CCOCC2)cc1)c1ccncc1 | . | . | . | . | .
CCN(CC)C(=O)CSc1nnc(-n2nc(C)cc2C)c2ccccc12 | . | . | 13µM | . | .
CC(=O)NC(CC(=O)N1CCN(C(C)=O)CC1)c1ccccc1 (stereo unspecified) | . | . | . | . | .
CC1=CC(C)C(/C=N/N=C(N)N)C(C)C1 (stereo unspecified) | -66 | ? | . | ? | ?
O=C(Nc1ccc(Cl)cn1)c1cccc(S(=O)(=O)N2CCCC2)c1 | . | . | 16µM | . | .
Cc1ccccc1NC(=O)C1Cc2ccccc2C(=O)O1 (stereo unspecified) | . | . | . | . | .
C[C@H](CO)N1C[C@H](C)[C@@H](CN(C)C(=O)Nc2ccccc2)Oc2c(NC(=O)C3CCCCC3)cccc2C1=O | . | . | . | . | .
COc1ccc(CCNc2nc(=S)[nH]c3cc(OC)c(OC)cc23)cc1OC | . | . | . | . | .
Cc1cccn2cc(-c3ccc(S(=O)(=O)N4CCOCC4)cc3)nc12 | . | . | 2.31µM | . | .
O=C(Nc1ccccc1N1CCCC1)c1ccc([N+](=O)[O-])o1 | -93 | 23µM | ? | 5.2µM | 23µM
CCOc1ccccc1C(=O)N(Cc1ccc(C)o1)C1CCS(=O)(=O)C1 (stereo unspecified) | . | . | . | . | .
O=C(OCC(=O)N1CCc2ccccc21)[C@@H]1CC(O)CN1S(=O)(=O)c1ccc(Cl)cc1 (stereo partly specified) | . | . | . | . | .
O=C1CCC[C@@H]2Cc3nc4cc5c(cc4cc3[C@@H]3CCN1[C@H]23)OCO5 | . | . | 18µM! | . | .
C=CCn1c(N)c(C(=O)OC(C)(C)C)c2nc3ccccc3nc21 | ? | . | . | ? | ?
CCc1ccccc1N(C)C(=O)CCc1nc(-c2ccc(C)cc2)no1 | . | . | 18µM | . | .
SMILES | IL1B secr inh | KB-3-1 cytotox | KB-V1 cytotox | SW480 rereplic | MCF10A rereplic
CCCCN(CC)Cc1c(O)ccc2c3c(c(=O)oc12)CCC3 | . | . | . | . | .
COc1cc(C(=O)NCC(=O)N/N=C/c2ccc(-c3cccc([N+](=O)[O-])c3)o2)cc(OC)c1OC | -85 | ? | . | . | .
O=C(OC(C(=O)NCc1ccco1)c1ccc(Cl)cc1)c1cccs1 (stereo unspecified) | . | . | . | . | .
COCCN1Cc2cccc(C(=O)Nc3ccc(C)cc3C)c2C1=O | / | . | . | / | /
COc1cc(/C=N/n2c(-c3ccccc3)n[nH]c2=S)ccc1O | . | . | . | . | .
Cc1ccc(C2CC2c2n[nH]c(=S)n2-c2ccc(C)cc2)cc1 (stereo unspecified) | . | . | . | . | ?
CCCCn1c(SCC(=O)N2c3ccccc3CCc3ccccc32)nc2c1c(=O)n(C)c(=O)n2C | . | . | ? | . | .
Cc1ccc(O)c(C(=O)c2cc(C#N)c(=O)n(-c3c(C)n(C)n(-c4ccccc4)c3=O)c2)c1 | . | . | . | . | .
CCOc1ccc(N(CC(=O)Nc2ccccc2Cl)S(C)(=O)=O)cc1 | . | ? | ? | 21µM | ?
CCc1ccc(NC(=O)CSc2nc3nc(C)cc(C)n3n2)cc1 | . | . | 13µM! | . | .
COc1ccc(/C=N/NC(=O)c2[nH]c3ccc(Cl)cc3c2-c2ccccc2)c(C(=O)O)c1OC | . | . | . | . | ?
CN(CC(=O)Nc1ccccc1Cl)C(=O)CN1C(=O)C2CCCCC2C1=O (stereo unspecified) | . | . | . | . | .
COc1cccc(Oc2ccc(C(F)(F)F)cc2N)c1 | -69.5 | . | . | . | .
COc1ccc(C(=O)C2CCN(C(=O)c3ccc(C)cc3)CC2)cc1 | . | . | ? | . | .
Cc1ccc(C(=O)OCC(=O)NNC(=O)c2cccs2)c(O)c1 | . | . | . | 18µM | .
O=S1(=O)Nc2c(ccc3cccnc23)-c2ccccc21 | -100 | 18µM | ? | . | .
O=c1[nH]c(-c2ccccn2)nc(C(F)(F)F)c1Br | . | ? | . | 10µM | 18µM
CCOC(=O)c1c[nH]c2c([N+](=O)[O-])cc(OC)cc2c1=O | . | . | . | 16µM | .
Cc1cc(=O)n2nc(N3CCC(C(=O)Nc4ccc(Br)cc4F)CC3)sc2n1 | / | . | . | / | /
Cc1ccc(N(Cc2cc(=O)[nH]c3ccccc23)C(=O)CCl)c(C)c1 | -104.5 | 18.4µM | ? | 23.1µM | ?
O=c1ccn([C@@H]2O[C@H](CNCc3ccccc3OCc3ccc(Cl)cc3Cl)[C@@H](O)[C@H]2O)c(=O)[nH]1 | . | . | . | / | /
CN1CCN(c2ccc(C(F)(F)F)cc2NC(=O)Nc2ccccc2)CC1 | -84 | . | . | . | .
CCOC(=O)c1sc(NC(=O)c2cccc(S(=O)(=O)N3CCc4ccccc43)c2)c(C#N)c1C | . | 20.6µM | . | . | .
S=C1SCN(CC2CC2)CN1CC1CC1 | . | . | . | 5.8µM | .
CCn1nc(NC(=O)C2CCCO2)c2cc3cc(C)ccc3nc21 (stereo unspecified) | . | . | . | . | .
COc1cccc(Cn2c(=S)[nH]c3ccc(N4CCOCC4)cc3c2=O)c1 | . | . | 3.66µM | ? | ?
CC(=O)Nc1cc[n+](CC(=O)c2ccc(Cl)cc2)cc1 | . | . | ? | . | .
CCOC(=O)c1nnc2c(-c3ccc(Cl)cc3)c(C)nn2c1C | / | . | ? | / | /
COCCn1c(SCC(=O)Nc2sccc2C(N)=O)nc2cc(Cl)ccc2c1=O | -54 | . | . | . | .
COc1cc(/C=N/Nc2ncc(C(F)(F)F)cc2Cl)cc(OC)c1O | . | ? | 21µM | . | .

Source: PubChem (National Center for Advancing Translational Sciences (NCATS))
